# This is a sample that favours compounds with a hit; in the whole collection about 10% have one here.
# FLuc inh = Firefly luciferase inhibition profiling of diverse chemical library using quantitative high-throughput screening | purified P. pyralis luciferase, luminescence, biochemical | Potency, µM (doses to about 115 µM), actives largely listed as inhibitors | hit rate 2.5% among 76,000 | AID 1347043, 2019; also: nearly all actives have a fitted effect of over 65% in size
#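 Inhibitors were tested against purified firefly luciferase in a biochemical, low-substrate format (both substrates at 10uM) and luminescence measured with a CCD imager.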
# 3T3 cytotox = Cytotoxic Profiling in NIH 3T3 Cell Line of Diverse Libraries Using Quantitative High-Throughput Screening. NIH 3T3 viability, CellTiter-Glo ATP luminescence, 48-72 h. Potency, µM (top dose mostly 96.7 µM), inactives show at the top dose activity change, negative = cytotoxicity, most hits filed as inhibitors. hit rate 4.3% among 94,000. AID 1345082, 2018; also: nearly all actives have a fitted effect of over 55% in size
#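 Mouse fibroblast NIH 3T3 cells, 400 per well, received compound via pintool and were incubated for 48 or 72 hr prior to CellTiter-Glo ATP luminescence measurement.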
# HEK cytotox = Cytotoxic Profiling in HEK 293 Cell Line of Diverse Libraries Using Quantitative High-Throughput Screening; HEK 293 viability, ATP luminescence (CellTiter-Glo), 48-72 h; Potency, µM (highest dose often 115 µM), inactives show at the top dose activity change, negative = cytotoxicity, actives largely listed as inhibitors; hit rate 6.6% among 94,000; AID 1345083, 2018; also: nearly all actives have a fitted effect of over 60% in size
#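 Luminescence from cellular ATP, measured with CellTiter-Glo, indicates HEK 293 viability. Cells plated at 250 cells/well are treated with compound for 48 or 72 hr at 37 degree Celsius before reagent addition.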
# hNpr1 antagonist = Natriuretic polypeptide receptor (hNpr1) antagonism - Primary qHTS; AID 1347048, 2019; hit rate 1.6% among 76,000; HEK293 hNpr1 GloSensor cGMP, ANP-stimulated luminescence; Potency, µM (top dose mostly 46.3 µM), for inactives: top-dose activity change, negative = inhibition, actives largely listed as inhibitors; Atrial natriuretic peptide receptor 1 (Homo sapiens), P16066; calls by dose curve; also: nearly all actives have a fitted effect of over 60% in size
# Target sequence (P16066 whole entry, looked up): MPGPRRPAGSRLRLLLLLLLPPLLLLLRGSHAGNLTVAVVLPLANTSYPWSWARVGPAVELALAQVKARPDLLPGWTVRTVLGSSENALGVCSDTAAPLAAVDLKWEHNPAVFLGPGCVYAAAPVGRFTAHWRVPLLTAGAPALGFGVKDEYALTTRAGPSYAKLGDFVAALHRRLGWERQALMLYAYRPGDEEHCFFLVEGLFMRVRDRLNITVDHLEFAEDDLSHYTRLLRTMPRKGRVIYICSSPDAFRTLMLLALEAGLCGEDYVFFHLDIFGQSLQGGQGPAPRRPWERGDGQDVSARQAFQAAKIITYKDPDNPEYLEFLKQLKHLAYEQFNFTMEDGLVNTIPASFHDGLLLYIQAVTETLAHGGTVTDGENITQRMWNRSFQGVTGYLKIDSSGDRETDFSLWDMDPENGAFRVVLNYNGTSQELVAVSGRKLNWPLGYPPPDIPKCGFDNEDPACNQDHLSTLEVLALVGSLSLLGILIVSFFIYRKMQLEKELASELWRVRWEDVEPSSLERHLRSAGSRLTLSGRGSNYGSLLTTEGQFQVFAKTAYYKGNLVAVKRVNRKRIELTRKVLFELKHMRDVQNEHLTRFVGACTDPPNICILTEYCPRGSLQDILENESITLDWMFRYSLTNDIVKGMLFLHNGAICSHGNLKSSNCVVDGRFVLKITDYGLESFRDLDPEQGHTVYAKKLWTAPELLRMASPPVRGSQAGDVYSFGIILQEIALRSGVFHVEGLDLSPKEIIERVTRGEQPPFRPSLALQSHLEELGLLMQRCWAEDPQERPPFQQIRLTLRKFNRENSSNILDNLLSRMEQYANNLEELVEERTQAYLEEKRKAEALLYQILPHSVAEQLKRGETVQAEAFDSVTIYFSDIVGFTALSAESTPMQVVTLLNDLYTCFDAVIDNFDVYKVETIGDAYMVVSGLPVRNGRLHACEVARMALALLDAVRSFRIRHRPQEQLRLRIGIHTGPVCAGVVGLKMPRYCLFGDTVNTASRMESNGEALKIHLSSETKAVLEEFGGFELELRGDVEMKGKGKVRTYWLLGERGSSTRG
#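 HEK293 cells stably expressing human Npr1 and cGMP GloSensor pGS-40F, loaded 2 h with 2% GloSensor reagent, given compound 30 min at room temperature. Luminescence read before and 20 min after 0.1 nM hNppA.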
# GPT2 inh = Primary qHTS assay for inhibitors of Glutamate pyruvate transaminase 2 (GPT2). Potency, µM (series often up to 57.7 µM), without a hit: top-dose activity change, negative = inhibition, hits mostly inhibitors. hit rate 0.25% among 100,000. Alanine aminotransferase 2 (Homo sapiens), Q8TD30. Recombinant GPT2, coupled pyruvate oxidase/HRP Amplex Red fluorescence. AID 1671188, 2021; also: nearly all actives have a fitted effect of over 60% in size
#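 Recombinant GPT2 (10ng/uL) with 250uM a-KG and 2mM L-alanine, 30 min at room temperature, in HEPES pH 7.5 buffer. Pyruvate detected by pyruvate oxidase/HRP/Amplex Red fluorescence after 30 min in the dark; AOA (50uM) as positive control.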
# * = called active by the depositor; i = inactive; ? = inconclusive; · = no result given; [ ] = remark or other dose. Unless noted, calls follow the shape of the dose curve; as a rule, active = well fitted curve in the direction sought with a large enough effect; inconclusive = small, poorly fitted or top-dose-only effect, or another doubt; inactive = no such curve, though single readings can be large; an effect the other way counts as inactive or inconclusive. % is scaled to controls: 0 for no effect and ±100 for the full control effect; potency is read from the fitted curve at half-maximal effect.
SMILES,FLuc inh,3T3 cytotox,HEK cytotox,hNpr1 antagonist,GPT2 inh
COc1ccc(C(=O)N2CCOCC3(CN(Cc4ccccc4)C3)C2)c(OC)n1,i,32µM*,45µM*,3%[70.6 µM],1%[88.5 µM]
C[S+](=O)([O-])CCn1ncc2cc(OCC3CCN(C(=O)c4cccc(F)c4F)CC3)ccc21,i,-19%,?,-3%,0%
CCC1Oc2ccc(NS(=O)(=O)c3ccc(Cl)cc3)cc2CN(Cc2ccc(F)cc2)C1=O (centres undefined),i,14µM*,?,-24%,i
O=C(NCc1cccc(Cl)c1)c1cc(-c2cccc(C(F)(F)F)c2)c2nncn2n1,·,-21%,-25%,·,i
CN(C)Cc1ccc(-c2cc3c(ccn3Cc3ccncc3)c(N3CCOCC3)n2)cc1,i,?,100µM*,-1%[70.6 µM],i
COc1cc(CN2CCC(C)(NC(C)=O)CC2)cc(NCc2ccccc2)c1,i,-10%[138 µM],?,2%[70.6 µM],0%[88.5 µM]
COc1ccc(C(=O)N2CC(n3cc(COCC4CC4)nn3)C2)c(OC)n1,·,-14%,i,·,0%
Cc1ccc(-c2cc(C(=O)NCCc3ccc(F)cc3)c3cnn(C)c3n2)c(C)c1,·,?,40µM*,·,i
CCNc1ccnc(NC2CCCc3c2cnn3-c2ccc(C)c(C)c2)n1 (centres undefined),?,28µM*,40µM*,3%,-43%
COc1ccc(C2(C(=O)N3CC(c4noc(COc5ccc(F)cc5)n4)C3)CC2)cc1,·,?,?,·,i
COc1ccc(N2C(=O)CSC23CCN(C(=O)Nc2ccccc2)CC3)cc1,?,?,1%,1%,-5%
CC1=C[C@@H](CN2CCOCC2)[C@H](C(C)C)C[C@H]1Cc1nnc(C)o1,i,-17%[174 µM],?,0%[70.6 µM],1%[88.5 µM]
Cc1nn(C)c(C)c1S(=O)(=O)N1CCCC(C(=O)N2CCCn3nc(-c4ccc(F)cc4)cc3C2)C1 (centres undefined),·,?,32µM*,·,-3%
C[C@]1(NC(=O)c2cnccn2)OC[C@@H]2CC[C@H](C(=O)NCc3ccc(OC(F)(F)F)cc3)N2C1=O,i,?,-4%,-2%,4%
CC(=O)Nc1cccc(-c2nc(-c3c(C)noc3C)cc3c2cc(C)n3CCN(C)C)c1,i,?,79µM*,7%[70.6 µM],?
O=C(NCC1Cn2cccc2CN1Cc1ccccc1)c1ccc2cc[nH]c2c1 (centres undefined),i,?,79µM*,-12%,-14%
COCCNC(=O)c1nc(-c2cccc(C(F)(F)F)c2)c2cnccn12,i,-24%,?,0%,i
Cc1ccc(-c2nccn3cc(C(=O)NCC(C)C)nc23)cc1,i,?,40µM*,-8%,-13%
COc1cccc(-n2cc(CN(C)Cc3cn(-c4ccccc4)nn3)cn2)c1,i,?,32µM*,-1%,-6%
Cc1cccc(NC(=O)N2CCc3c(c4ccccc4n3C)C2)c1C,i,?,?,-3%,i
CCCN(C)C(=O)c1csc(N2CCN(c3cccc(Cl)c3)CC2)n1,i,?,32µM*,?,?
COc1ccc(CCC(=O)N2CCC3(CC2)CC(CO)N(C(=O)c2ccccc2)C3)cc1 (centres undefined),·,-14%,0%,·,4%
COCCN1CCCC1c1nc(C2CN(S(=O)(=O)c3cccc(OC)c3)C2)no1 (centres undefined),·,-20%,-27%,·,i

# Screening data (PubChem BioAssay)
